From PubChem BioAssay AID2751 (The Scripps Research Institute Molecular Screening Center, 2010) come the findings set out here.

The structures appear in SMILES notation. The campaign covered roughly 320,000 compounds. About 2,200 (0.69%) were called active. No stated cut-off is given here; in the data, active means inhibition above about 43%; inactive means the rest. The entries come from a sample that favours actives as a whole.

Sequence of Prolyl endopeptidase-like (Homo sapiens) (Q4J6C6 whole entry, looked up): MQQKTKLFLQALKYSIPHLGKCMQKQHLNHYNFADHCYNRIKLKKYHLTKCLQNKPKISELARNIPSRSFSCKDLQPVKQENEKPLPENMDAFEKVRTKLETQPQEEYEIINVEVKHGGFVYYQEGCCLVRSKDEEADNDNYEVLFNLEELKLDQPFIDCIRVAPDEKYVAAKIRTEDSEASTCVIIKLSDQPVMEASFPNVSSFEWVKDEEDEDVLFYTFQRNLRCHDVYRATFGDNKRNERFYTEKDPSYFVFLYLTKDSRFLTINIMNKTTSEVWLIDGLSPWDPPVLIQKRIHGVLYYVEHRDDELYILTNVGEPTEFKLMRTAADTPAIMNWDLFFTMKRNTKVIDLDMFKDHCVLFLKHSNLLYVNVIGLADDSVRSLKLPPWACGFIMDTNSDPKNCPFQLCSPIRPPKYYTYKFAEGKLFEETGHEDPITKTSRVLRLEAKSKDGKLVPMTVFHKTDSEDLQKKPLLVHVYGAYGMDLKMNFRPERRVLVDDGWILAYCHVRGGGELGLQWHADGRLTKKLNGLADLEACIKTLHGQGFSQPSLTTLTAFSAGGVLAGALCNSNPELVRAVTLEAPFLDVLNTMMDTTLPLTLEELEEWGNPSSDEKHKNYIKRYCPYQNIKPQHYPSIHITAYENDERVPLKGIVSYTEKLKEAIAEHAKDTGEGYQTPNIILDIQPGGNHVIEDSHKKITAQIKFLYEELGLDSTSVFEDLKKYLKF

The assay has as its target Prolyl endopeptidase-like (Homo sapiens) (UniProt Q4J6C6). Description: PREPL enzyme inhibitors, primary screen, biochemical, fluorescence polarization (AID 2751).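 Further: 0% = enzyme with DMSO and 100% = wells lacking enzyme.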 Particulars: recombinant PREPL, fluorescence polarization activity-based probe; at 5.96 µM; hits give high values.
Usually inhibition stands for the drop in the measured response relative to a control, in per cent. As to `COc1ccc2[nH]c3c(c2c1)CCN[C@H]3C`, the inhibition was 48.8% (active).
As for `Cc1nc2ccccn2c1P(=S)(N1CCCCC1)N1CCCCC1`, the figure is -7.5% (inactive); as for `O=C(O)C1CSC(c2cccnc2)N1` (stereo not given), 3.28% (inactive).
For the molecule `COC(=O)N(c1ccc(OC)cc1)P1(=S)OCCC(C)O1` (stereo not given), the inhibition was 8.63% (inactive).
As for `COC(=O)C(c1ccccc1)N1CCCCCC1` (stereo not given), the inhibition was 1.34% (inactive).
As for `CCOc1cccc(=NC2CCCCC2)c2c(C)[nH]c(C)c12`, the figure is 52.1% (active); as for `CCN(CC)C(=O)c1ccc(NC(=O)c2cc(-n3cnnc3)ccc2Cl)cc1`, 15.1% (inactive); as for `Cn1c(O)c(C=NCCCC(=O)O)c(=O)n(C)c1=O`, -8.04% (inactive).
For the molecule `O=C(N/N=C/c1c(O)n(C2CC2)c(=S)[nH]c1=O)c1ccccc1Cl`, the inhibition was -3.24% (inactive).
On to `COc1ccc(C2NCc3ccc4c(c3-n3cccc32)OCO4)cc1OC` (stereo not given), for which the inhibition is -15.2% (inactive).
As for `O=C(NCC(c1cccnc1)N1CCN(c2ccccc2)CC1)Oc1ccccc1` (stereo not given), the inhibition is 46.3% (active).
In the case of `CCOc1ccc(-c2cc(C)[n+](CCN(CC)CC)c(-c3ccc(OCC)cc3)c2)cc1`, the inhibition is 10.9% (inactive).
As for `N[C@@H](Cc1c[nH]c2ccccc12)c1nnc(SCc2c(F)cccc2Cl)o1`, the figure is 2.17% (inactive); as for `COc1ccccc1N1CCN(C(CNC(=O)Oc2ccccc2)c2cccnc2)CC1` (stereo not given), 1.24% (inactive); as for `Cc1c(Oc2cc(NN3CCCCC3)c([N+](=O)[O-])cc2[N+](=O)[O-])cccc1[N+](=O)[O-]`, 4.76% (inactive).
